{"source": "PubChem BioAssay (EPA / NIEHS)", "note": "Inconclusive results are not listed. Active and inactive are the calls of the source. How the source made its calls: active means hit-call score of the fitted dose curve at least 0.9, where 1 is the maximum; inconclusive means response in the unintended direction; inactive means score below 0.9."}
{"molecular_target": "Cellular tumor antigen p53 (Homo sapiens) (UniProt P04637)", "sequence (P04637 whole entry, looked up, the tested form may be a part)": "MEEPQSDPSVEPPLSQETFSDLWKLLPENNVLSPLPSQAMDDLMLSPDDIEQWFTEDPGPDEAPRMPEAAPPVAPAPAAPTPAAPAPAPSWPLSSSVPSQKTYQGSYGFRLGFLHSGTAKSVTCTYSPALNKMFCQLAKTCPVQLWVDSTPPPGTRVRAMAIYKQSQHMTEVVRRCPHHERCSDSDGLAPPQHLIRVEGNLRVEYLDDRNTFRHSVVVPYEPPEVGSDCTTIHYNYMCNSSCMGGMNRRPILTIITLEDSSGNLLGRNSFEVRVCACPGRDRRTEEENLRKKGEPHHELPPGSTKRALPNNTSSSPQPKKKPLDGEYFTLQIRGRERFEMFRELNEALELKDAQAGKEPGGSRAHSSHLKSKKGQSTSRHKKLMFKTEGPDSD", "experiment": "TOX21_p53_BLA_p4_ratio: Tox21 HCT-116 p53 Agonism Beta-lactamase Assay, Ratio, Phase 4 (AID 2283601)", "description": "TOX21_p53_BLA_p4 is a cell-based, single-readout assay that uses HCT116, a human intestinal cell line, […] in a 1536-well plate.TOX21_p53_BLA_p4_ratio is an assay readout measuring reporter gene via receptor activity and designed using inducible reporter (beta lactamase induction) detected with GAL4 b-lactamase reporter gene. The signal is derived from the ratio of cleaved (ch2) to uncleaved (ch1)reporter gene substrate used as the measure of target activity.Data from the assay component TOX21_p53_BLA_p4_ratio was analyzed into 1 assay endpoint. This assay endpoint, TOX21_p53_BLA_p4_ratio, was analyzed in the positive analysis fitting direction relative to DMSO as the negative control and baseline of activity. Using a type of inducible reporter, gain-of-signal activity can be used to understand changes in the reporter gene as they relate to the gene TP53. Furthermore, this assay endpoint can be referred to as a primary readout, because this assay has produced multiple assay endpoints where this ratio serves a reporter gene function to understand target activity. To generalize the intended target to other relatable targets, this assay endpoint is annotated to the DNA binding intended target family, where the subfamily is tumor suppressor.\nThawing Method: Place 14 mL of pre-warmed thaw medium into a 15 mL of conical tub. Remove the vial of cells to be thawed from liquid nitrogen and thaw rapidly by placing at 37C in a water bath with gentle agitation for 1-2 minutes. Decontaminate the vial by wiping with 70% ethanol before opening in a biological safety cabinet. Transfer the vial contents drop-wise into 14 mL of thaw medium in a sterile 15-mL conical tub. Centrifuge cells at 900 rpm for 4 minutes and resuspend in thaw medium. Transfer contents to the T75 tissue culture flask containing Thaw Medium and place flask in a humidified 37C/5% CO2 incubator. Switch to growth medium at first passage.Propagation Method: Aspirate medium, rinse once in DPBS, add 0.25% Trypsin/EDTA and swirl to coat the cell evenly. Add an equal volume of Growth Medium to inactivate Trypsin after 2-3 minutes incubation at 37C. Centrifuge cells at 900 rpm for 4 minutes and resuspend in growth medium. Cell should be passage or fed at least twice a week.Assay Protocol: Harvest cells from culture in growth medium and resuspend in assay medium. 2.2 Dispense 4000 cells/5 uL/well into 1536-well black/clear bottom plates using a Multidrop dispenser. After the cells were incubated at 37C for 5 hours, 23 nL of compounds dissolved in DMSO were transferred to the assay plate by a PinTool resulting in a 217-fold dilution. Incubate the plates for 16 hours at 37C, 5% CO2. Add 1 uL of 6X LiveBLAzer FRET B/G (CCF4-AM) Substrate Mixture to each well using a BioRAPTR dispenser and incubate the plates at room temperature for 2 hours. Measure fluorescence intensity at 460 and 530 nm emission and 405 nm excitation by an Envision detector. Data is expressed as the ratio of 460nm/530nm emissions. Add 4 uL of Cell-titer Glo to each well using BioRAPTR and incubate the plates at room temperature for 2 hours. Measure fluorescence intensity by a VewLux plate reader."}
{"smiles": "Cc1cc(C)c(C)c(O)c1", "outcome": "inactive"}
{"smiles": "CC=CC(=O)N(CC)c1ccccc1C", "outcome": "inactive"}
{"smiles": "CC(C)c1ccc2c(C(C)C)cc(C(C)C)c(S(=O)(=O)O)c2c1", "outcome": "inactive"}
{"smiles": "C=C(C)c1cccc(C(C)(C)N=C=O)c1", "outcome": "inactive"}
{"smiles": "CCC(CO)CO", "outcome": "inactive"}
{"smiles": "CCCCCCCCCCC=CC#N", "outcome": "inactive"}
{"smiles": "CC(=O)Oc1ccc(C(C)=O)cc1", "outcome": "inactive"}
{"smiles": "CC(C)c1ccc(C#N)cc1", "outcome": "inactive"}
{"smiles": "CCCCOCCOC(=O)COc1nc(Cl)c(Cl)cc1Cl", "outcome": "inactive"}
{"smiles": "O=C(C=Cc1ccccc1)OCc1ccccc1", "outcome": "inactive"}
{"smiles": "COc1c2ccoc2cc2oc(=O)ccc12", "outcome": "inactive"}
{"smiles": "C=CCOc1c(Br)cc(Br)cc1Br", "outcome": "inactive"}
{"smiles": "CC(C)=CCCC(C)C=O", "note": "(stereo not given)", "outcome": "inactive"}
{"smiles": "c1ccc2c(c1)ccc1cc3c(ccc4ccccc43)cc12", "outcome": "inactive"}
{"smiles": "C=C(C)[C@@H]1CCC2=CCC[C@@H](C)[C@]2(C)C1", "outcome": "inactive"}
{"smiles": "O=C1CCCC1", "outcome": "inactive"}
{"smiles": "O=[N+]([O-])C1(Br)COCOC1", "outcome": "inactive"}
{"smiles": "c1ccc(CCCc2ccncc2)cc1", "outcome": "inactive"}
{"smiles": "C[C@]12C=CC(=O)C=C1CC[C@@H]1[C@@H]2[C@@H](O)C[C@@]2(C)[C@H]1CC[C@]2(O)C(=O)CO", "outcome": "inactive"}
{"smiles": "CCN(CCC#N)c1ccc(N=Nc2c(Cl)cc([N+](=O)[O-])cc2Cl)cc1", "outcome": "inactive"}
{"smiles": "NC(=O)N=NC(N)=O", "outcome": "inactive"}
{"smiles": "CC(C)(C)C(=O)C=Cc1ccc(Cl)cc1", "outcome": "inactive"}
{"smiles": "CCCCCc1ccc(Cl)cc1", "outcome": "inactive"}
{"smiles": "C=C(C)C(=O)OCC(C)C", "outcome": "inactive"}
{"smiles": "CCCCCCCCCCOC(C)=O", "outcome": "inactive"}
{"smiles": "c1ccc(-c2ccccn2)nc1", "outcome": "inactive"}
{"smiles": "CC/C=C\\CCOC(=O)CCCCC", "outcome": "inactive"}
{"smiles": "O=c1n(CCO)c(=O)n(CCO)c(=O)n1CCO", "outcome": "inactive"}
{"smiles": "CC(=O)[C@@]1(O)CC[C@H]2[C@@H]3C[C@H](C)C4=CC(=O)C=C[C@]4(C)[C@@]3(F)[C@@H](O)C[C@@]21C", "outcome": "inactive"}
{"smiles": "CN(C)c1ccc(N=Nc2ccccc2C(=O)O)cc1", "outcome": "inactive"}
{"smiles": "CC(C)c1ccc2c(c1)CC[C@H]1[C@](C)(CN)CCC[C@]21C", "AC50": "85.8 µM (active)"}
{"smiles": "CC(C)CC(O)Cc1ccccc1", "note": "(stereo not given)", "outcome": "inactive"}
{"smiles": "Nc1nc2ccccc2[nH]1", "outcome": "inactive"}
{"smiles": "CCCC(=O)OCc1ccccc1", "outcome": "inactive"}
{"smiles": "O=C(O)c1cc2ccccc2nc1C(=O)O", "outcome": "inactive"}
{"smiles": "COC(=O)c1ccc2cc(C(=O)OC)ccc2c1", "outcome": "inactive"}
{"smiles": "O=C(O)CCCCCCCCCC(=O)O", "outcome": "inactive"}
{"smiles": "Cc1ccc(C(C)c2ccc(C)c(C)c2)cc1C", "outcome": "inactive"}
{"smiles": "CCN(CC#N)c1cccc(C)c1", "outcome": "inactive"}
{"smiles": "O=c1cc[nH]c(=S)[nH]1", "outcome": "inactive"}
